From PMC7862700, “An all-to-all approach to the identification of sequence-specific readers for epigenetic DNA modifications on cytosine”

Experiments:
Assay in all cases: DAPPL (digital affinity profiling via proximity ligation, sequencing); 10 mM Tris-HCl pH 7.5, 50 mM NaCl, 1 mM DTT, 4% glycerol, room temperature, 30 min; GST-TFs on glutathione beads, 16-mer random dsDNA library, 0.1% formaldehyde crosslink after washing; high values mean tight binding
FEV = biological target: T1, FEV (Homo sapiens, UniProt Q99581 1-238); conditions: protein: recombinant; tags: N-terminal GST; dsDNA, one strand shown
T1 sequence: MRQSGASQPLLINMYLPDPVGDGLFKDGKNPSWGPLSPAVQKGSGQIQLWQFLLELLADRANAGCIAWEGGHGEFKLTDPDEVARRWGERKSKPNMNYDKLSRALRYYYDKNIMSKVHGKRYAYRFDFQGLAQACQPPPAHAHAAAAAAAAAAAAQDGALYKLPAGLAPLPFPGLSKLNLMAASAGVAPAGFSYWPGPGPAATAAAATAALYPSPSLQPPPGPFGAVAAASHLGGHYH
In short: (§1)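 After expression in yeast as GST fusions, human transcription factors were bound to glutathione beads, DNA-barcoded and mixed with a tag-only sample. The pools were incubated with 200 nmole of a 16-mer random double-stranded DNA library in Tris/NaCl/DTT/glycerol buffer (30 min, room temperature), washed and crosslinked with 0.1% formaldehyde. Proximity ligation with BsaI/T4 ligase ran for 1 h at 37 °C, before PCR amplification and sequencing on an Illumina NextSeq500. Binding signal is a hexamer's read frequency for a factor divided by its frequency for the tag-only sample.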

ETV5 = ETV5 (Homo sapiens, UniProt P41161 1-510); conditions: protein: recombinant; tags: N-terminal GST; dsDNA, one strand shown
Sequence of ETV5 (P41161 whole entry): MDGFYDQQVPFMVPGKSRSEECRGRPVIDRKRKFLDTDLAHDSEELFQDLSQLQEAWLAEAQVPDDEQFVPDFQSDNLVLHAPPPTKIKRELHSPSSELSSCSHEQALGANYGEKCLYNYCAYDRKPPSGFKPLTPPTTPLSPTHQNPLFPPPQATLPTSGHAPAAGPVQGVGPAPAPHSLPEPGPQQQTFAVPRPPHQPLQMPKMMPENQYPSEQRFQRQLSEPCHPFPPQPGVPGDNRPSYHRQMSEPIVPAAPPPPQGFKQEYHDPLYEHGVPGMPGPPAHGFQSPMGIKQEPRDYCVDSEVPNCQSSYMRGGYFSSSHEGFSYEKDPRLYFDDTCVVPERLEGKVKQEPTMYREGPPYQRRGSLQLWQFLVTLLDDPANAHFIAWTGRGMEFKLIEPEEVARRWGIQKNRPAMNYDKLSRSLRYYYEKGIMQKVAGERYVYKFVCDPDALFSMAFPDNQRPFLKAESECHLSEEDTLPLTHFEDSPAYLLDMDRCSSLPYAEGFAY
In short: as §1

HSF1 = HSF1 (Homo sapiens, UniProt Q00613 1-529); conditions: protein: recombinant; tags: N-terminal GST; chain copies: 3; dsDNA, one strand shown
Sequence of HSF1 (Q00613 whole entry): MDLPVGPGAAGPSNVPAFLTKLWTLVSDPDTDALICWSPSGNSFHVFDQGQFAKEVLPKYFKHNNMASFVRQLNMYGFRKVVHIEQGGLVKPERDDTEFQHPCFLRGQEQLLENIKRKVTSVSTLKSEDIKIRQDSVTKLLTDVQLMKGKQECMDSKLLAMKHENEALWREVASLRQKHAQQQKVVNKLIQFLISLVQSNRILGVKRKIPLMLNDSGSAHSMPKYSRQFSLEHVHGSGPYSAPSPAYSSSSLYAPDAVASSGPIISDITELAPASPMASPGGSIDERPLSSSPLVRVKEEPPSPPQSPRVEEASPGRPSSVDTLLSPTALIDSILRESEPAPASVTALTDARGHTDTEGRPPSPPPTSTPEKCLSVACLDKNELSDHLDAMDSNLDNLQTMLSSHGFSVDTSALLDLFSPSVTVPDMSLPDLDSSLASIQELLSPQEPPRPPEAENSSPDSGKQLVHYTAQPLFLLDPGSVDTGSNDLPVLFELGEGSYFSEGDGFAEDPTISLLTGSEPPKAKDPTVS
In short: as §1

SPIC = biological target: T2, SPIC (Homo sapiens, UniProt Q8N5J4 1-248); conditions: protein: recombinant; tags: N-terminal GST; dsDNA, one strand shown
T2 sequence: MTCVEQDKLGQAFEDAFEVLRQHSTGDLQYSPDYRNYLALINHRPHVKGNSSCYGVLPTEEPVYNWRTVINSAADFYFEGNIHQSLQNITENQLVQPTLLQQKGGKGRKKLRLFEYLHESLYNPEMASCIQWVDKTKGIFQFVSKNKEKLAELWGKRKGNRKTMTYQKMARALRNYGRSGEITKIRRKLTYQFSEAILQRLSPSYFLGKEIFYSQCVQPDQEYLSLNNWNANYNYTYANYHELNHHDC
In short: as §1

ELF4 = ELF4 (Homo sapiens, UniProt Q99607 1-663); conditions: protein: recombinant; tags: N-terminal GST; dsDNA, one strand shown
Sequence of ELF4 (Q99607 whole entry): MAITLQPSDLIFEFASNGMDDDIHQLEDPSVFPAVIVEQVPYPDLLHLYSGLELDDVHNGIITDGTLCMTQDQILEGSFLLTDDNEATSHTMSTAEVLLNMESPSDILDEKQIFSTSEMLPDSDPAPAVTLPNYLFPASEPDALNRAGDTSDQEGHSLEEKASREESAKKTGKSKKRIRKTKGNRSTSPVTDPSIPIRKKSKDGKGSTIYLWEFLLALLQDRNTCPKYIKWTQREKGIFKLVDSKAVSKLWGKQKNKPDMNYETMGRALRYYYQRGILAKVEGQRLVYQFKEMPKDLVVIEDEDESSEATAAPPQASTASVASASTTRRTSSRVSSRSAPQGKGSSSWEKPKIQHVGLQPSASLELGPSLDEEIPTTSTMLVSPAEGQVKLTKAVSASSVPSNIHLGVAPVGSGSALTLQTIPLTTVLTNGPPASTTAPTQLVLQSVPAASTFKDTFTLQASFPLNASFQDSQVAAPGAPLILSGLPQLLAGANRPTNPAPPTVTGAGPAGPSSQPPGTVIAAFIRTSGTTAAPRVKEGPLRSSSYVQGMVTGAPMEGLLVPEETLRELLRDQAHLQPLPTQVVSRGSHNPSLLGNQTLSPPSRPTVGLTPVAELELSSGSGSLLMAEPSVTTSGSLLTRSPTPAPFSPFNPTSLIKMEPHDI
In short: as §1

ELK4 = biological target: T3, ELK4 (Homo sapiens, UniProt P28324-2 1-405); conditions: protein: recombinant; tags: N-terminal GST; dsDNA, one strand shown
T3 sequence: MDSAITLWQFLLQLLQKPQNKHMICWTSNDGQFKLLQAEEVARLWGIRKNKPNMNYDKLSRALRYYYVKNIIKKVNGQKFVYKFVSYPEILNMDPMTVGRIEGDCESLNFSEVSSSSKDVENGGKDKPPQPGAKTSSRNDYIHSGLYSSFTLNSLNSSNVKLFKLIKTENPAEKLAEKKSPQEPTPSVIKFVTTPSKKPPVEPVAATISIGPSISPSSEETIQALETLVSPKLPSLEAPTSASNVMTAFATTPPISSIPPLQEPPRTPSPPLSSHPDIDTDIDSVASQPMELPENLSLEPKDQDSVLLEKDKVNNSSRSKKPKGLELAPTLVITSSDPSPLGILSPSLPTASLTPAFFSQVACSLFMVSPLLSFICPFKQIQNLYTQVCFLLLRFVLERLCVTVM
In short: as §1

ETV2 = biological target: T4, ETV2 (Homo sapiens, UniProt O00321 1-342); conditions: protein: recombinant; tags: N-terminal GST; dsDNA, one strand shown
T4 sequence: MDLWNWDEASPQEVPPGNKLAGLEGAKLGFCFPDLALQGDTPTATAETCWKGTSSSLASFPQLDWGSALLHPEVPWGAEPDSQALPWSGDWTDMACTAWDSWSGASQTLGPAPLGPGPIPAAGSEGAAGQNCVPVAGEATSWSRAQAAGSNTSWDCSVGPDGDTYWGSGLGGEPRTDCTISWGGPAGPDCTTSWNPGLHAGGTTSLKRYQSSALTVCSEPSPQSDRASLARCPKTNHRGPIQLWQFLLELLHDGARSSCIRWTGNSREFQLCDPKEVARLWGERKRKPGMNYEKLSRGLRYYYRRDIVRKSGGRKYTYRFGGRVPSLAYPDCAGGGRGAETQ
In short: as §1

ELF3 = biological target: T5, ELF3 (Homo sapiens, UniProt P78545 1-371); conditions: protein: recombinant; tags: N-terminal GST; dsDNA, one strand shown
T5 sequence: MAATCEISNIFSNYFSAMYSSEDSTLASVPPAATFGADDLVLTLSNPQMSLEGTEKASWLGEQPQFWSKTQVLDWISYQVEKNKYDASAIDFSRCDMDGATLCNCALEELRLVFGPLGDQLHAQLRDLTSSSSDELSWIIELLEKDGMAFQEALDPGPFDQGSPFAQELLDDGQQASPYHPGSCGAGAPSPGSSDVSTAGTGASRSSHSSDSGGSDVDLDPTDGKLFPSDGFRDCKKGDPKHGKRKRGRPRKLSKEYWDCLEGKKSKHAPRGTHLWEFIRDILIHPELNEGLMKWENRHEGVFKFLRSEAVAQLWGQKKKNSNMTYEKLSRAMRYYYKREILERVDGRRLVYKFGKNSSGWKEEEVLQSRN
In short: as §1

CRX = CRX (Homo sapiens, UniProt O43186 1-299); conditions: protein: recombinant; tags: N-terminal GST; dsDNA, one strand shown
Sequence of CRX (O43186 whole entry): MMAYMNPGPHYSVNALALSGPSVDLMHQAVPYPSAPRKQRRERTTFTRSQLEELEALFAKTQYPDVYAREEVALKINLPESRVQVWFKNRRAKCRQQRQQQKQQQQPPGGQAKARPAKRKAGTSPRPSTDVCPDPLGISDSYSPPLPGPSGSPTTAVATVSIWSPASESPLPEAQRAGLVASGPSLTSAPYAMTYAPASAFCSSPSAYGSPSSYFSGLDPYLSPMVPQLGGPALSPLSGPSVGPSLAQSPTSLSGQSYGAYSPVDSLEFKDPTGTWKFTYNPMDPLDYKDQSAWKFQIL
In short: as §1

ETV1 = ETV1 (Homo sapiens, UniProt P50549 1-477); conditions: protein: recombinant; tags: N-terminal GST; dsDNA, one strand shown
Sequence of ETV1 (P50549 whole entry): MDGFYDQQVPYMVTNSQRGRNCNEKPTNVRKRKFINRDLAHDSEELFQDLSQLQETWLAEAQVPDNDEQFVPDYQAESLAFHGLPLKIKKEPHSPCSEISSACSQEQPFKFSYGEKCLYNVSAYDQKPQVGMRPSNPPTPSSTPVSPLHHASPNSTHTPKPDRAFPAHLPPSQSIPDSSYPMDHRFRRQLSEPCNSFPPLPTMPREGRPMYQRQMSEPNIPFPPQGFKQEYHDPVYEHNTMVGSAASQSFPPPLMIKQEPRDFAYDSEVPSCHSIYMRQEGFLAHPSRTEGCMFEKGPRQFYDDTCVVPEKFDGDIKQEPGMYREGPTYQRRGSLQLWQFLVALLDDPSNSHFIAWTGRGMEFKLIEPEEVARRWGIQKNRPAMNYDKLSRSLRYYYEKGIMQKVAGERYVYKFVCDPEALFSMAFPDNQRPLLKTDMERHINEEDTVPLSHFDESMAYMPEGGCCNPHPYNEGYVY
In short: as §1

ERF = biological target: T6, ERF (Homo sapiens, UniProt P50548 1-548); conditions: protein: recombinant; tags: N-terminal GST; dsDNA, one strand shown
T6 sequence: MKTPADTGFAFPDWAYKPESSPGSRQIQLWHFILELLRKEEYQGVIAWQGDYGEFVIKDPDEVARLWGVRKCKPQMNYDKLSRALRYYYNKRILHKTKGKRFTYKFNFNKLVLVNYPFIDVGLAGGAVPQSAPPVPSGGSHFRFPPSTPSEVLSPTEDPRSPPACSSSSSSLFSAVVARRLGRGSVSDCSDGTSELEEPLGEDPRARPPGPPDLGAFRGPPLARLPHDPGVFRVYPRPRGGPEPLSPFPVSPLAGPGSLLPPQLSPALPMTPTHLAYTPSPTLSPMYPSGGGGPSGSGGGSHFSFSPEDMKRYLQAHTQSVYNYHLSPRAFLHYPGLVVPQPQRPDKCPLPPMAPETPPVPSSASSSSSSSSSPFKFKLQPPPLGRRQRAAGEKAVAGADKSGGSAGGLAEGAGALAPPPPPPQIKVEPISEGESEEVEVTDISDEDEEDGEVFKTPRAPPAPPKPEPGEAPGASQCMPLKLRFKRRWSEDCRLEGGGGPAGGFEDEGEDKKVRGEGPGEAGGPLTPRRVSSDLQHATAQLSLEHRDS
In short: as §1

ETV3L = biological target: T7, ETV3L (Homo sapiens, UniProt Q6ZN32 1-361); conditions: protein: recombinant; tags: N-terminal GST; dsDNA, one strand shown
T7 sequence: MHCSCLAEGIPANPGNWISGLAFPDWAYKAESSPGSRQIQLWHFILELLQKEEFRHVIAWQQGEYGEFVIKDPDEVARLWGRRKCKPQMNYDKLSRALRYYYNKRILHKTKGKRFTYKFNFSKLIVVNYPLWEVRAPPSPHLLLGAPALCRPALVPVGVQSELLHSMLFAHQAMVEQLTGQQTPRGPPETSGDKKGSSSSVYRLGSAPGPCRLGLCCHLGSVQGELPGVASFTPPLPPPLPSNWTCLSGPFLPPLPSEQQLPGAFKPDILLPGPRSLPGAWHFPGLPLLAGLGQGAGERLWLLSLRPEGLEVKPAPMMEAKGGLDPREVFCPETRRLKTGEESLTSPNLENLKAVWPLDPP
In short: as §1

ETS2 = biological target: T8, ETS2 (Homo sapiens, UniProt P15036 1-469); conditions: protein: recombinant; tags: N-terminal GST; dsDNA, one strand shown
T8 sequence: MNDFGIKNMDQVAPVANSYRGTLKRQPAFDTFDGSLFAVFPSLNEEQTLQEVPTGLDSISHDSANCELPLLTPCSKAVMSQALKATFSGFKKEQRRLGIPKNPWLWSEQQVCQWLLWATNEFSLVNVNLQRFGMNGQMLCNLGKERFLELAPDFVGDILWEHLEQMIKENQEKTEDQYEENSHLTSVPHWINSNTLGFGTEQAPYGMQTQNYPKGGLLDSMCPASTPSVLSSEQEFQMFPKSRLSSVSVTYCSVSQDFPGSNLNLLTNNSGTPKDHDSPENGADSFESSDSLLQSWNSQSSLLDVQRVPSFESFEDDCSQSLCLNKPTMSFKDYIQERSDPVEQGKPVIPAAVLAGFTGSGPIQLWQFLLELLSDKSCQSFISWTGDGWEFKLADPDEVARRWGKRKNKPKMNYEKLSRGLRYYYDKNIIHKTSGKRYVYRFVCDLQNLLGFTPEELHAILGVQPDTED
In short: as §1

SPDEF = biological target: T9, SPDEF (Homo sapiens, UniProt O95238 1-335); conditions: protein: recombinant; tags: N-terminal GST; dsDNA, one strand shown
T9 sequence: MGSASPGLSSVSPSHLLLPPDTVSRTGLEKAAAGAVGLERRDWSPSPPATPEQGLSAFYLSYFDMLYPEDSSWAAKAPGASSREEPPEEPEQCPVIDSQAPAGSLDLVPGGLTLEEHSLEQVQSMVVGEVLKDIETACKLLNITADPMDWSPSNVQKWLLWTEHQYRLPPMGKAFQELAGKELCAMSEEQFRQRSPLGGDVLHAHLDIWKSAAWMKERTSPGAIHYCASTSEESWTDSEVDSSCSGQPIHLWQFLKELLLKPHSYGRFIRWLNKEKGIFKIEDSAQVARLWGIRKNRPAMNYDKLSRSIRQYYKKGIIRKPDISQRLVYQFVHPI
In short: as §1

ETV7 = biological target: T10, ETV7 (Homo sapiens, UniProt Q9Y603 1-341); conditions: protein: recombinant; tags: N-terminal GST; dsDNA, one strand shown
T10 sequence: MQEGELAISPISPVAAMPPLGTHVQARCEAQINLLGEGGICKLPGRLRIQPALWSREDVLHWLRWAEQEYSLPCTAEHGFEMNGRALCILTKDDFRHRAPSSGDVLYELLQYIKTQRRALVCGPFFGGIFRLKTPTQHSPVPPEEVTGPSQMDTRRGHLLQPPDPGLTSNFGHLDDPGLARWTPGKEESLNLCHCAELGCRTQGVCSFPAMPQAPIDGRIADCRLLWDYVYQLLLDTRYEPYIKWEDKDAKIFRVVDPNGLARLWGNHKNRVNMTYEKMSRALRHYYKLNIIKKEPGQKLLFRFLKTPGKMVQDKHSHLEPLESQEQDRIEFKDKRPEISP
In short: as §1

ELF5 = biological target: T11, ELF5 (Homo sapiens, UniProt Q9UKW6-2 1-255); conditions: protein: recombinant; tags: N-terminal GST; dsDNA, one strand shown
T11 sequence: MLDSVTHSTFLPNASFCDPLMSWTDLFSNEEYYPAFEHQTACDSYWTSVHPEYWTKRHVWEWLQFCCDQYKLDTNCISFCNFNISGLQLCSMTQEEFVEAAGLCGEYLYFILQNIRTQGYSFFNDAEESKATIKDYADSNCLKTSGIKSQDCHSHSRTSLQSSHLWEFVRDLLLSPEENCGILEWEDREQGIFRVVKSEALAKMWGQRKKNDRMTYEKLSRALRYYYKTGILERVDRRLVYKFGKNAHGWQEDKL
In short: as §1

ETV3 = biological target: T12, ETV3 (Homo sapiens, UniProt P41162-2 1-143); conditions: protein: recombinant; tags: N-terminal GST; dsDNA, one strand shown
T12 sequence: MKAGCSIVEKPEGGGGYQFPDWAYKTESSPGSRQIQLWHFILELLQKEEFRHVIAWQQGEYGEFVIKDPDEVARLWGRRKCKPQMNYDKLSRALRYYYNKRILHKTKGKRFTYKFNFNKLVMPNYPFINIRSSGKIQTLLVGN
In short: as §1

ETV6 = ETV6 (Homo sapiens, UniProt P41212 1-452); conditions: protein: recombinant; tags: N-terminal GST; dsDNA, one strand shown
Sequence of ETV6 (P41212 whole entry): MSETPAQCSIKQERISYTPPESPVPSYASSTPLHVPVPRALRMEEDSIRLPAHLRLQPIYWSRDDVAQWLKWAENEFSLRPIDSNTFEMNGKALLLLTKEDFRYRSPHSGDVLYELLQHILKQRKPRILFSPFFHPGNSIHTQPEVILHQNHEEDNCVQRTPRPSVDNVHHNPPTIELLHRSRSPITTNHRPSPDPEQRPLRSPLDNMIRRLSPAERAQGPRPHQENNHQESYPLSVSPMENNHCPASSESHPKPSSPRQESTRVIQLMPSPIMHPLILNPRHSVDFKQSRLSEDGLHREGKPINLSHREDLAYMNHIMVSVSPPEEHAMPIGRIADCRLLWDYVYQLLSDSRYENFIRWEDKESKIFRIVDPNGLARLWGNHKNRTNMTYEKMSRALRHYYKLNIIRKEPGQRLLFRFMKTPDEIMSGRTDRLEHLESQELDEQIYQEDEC
In short: as §1

Sequence: CCCTAC
- binding signal (FEV): 1.46 fold enrichment (6-mer frequency, TF over GST control)
- binding signal (ETV5): 1.43 fold enrichment (6-mer frequency, TF over GST control)
- binding signal (HSF1): 1.13 fold enrichment (6-mer frequency, TF over GST control)
- binding signal (SPIC): 1.45 fold enrichment (6-mer frequency, TF over GST control)
- binding signal (ELF4): 1.47 fold enrichment (6-mer frequency, TF over GST control)
- binding signal (ELK4): 1.53 fold enrichment (6-mer frequency, TF over GST control)
- binding signal (ETV2): 1.22 fold enrichment (6-mer frequency, TF over GST control)
- binding signal (ELF3): 1.48 fold enrichment (6-mer frequency, TF over GST control)
- binding signal (CRX): 1.19 fold enrichment (6-mer frequency, TF over GST control)
- binding signal (ETV1): 1.46 fold enrichment (6-mer frequency, TF over GST control)
- binding signal (ERF): 1.37 fold enrichment (6-mer frequency, TF over GST control)
- binding signal (ETV3L): 1.53 fold enrichment (6-mer frequency, TF over GST control)
- binding signal (ETS2): 1.42 fold enrichment (6-mer frequency, TF over GST control)
- binding signal (SPDEF): 1.43 fold enrichment (6-mer frequency, TF over GST control)
- binding signal (ETV7): 1.37 fold enrichment (6-mer frequency, TF over GST control)
- binding signal (ELF5): 1.61 fold enrichment (6-mer frequency, TF over GST control)
- binding signal (ETV3): 1.41 fold enrichment (6-mer frequency, TF over GST control)
- binding signal (ETV6): 1.6 fold enrichment (6-mer frequency, TF over GST control)
